# The campaign covered roughly 16,000 compounds. About 2,600 (16%) were called active. Not shown: some 20% with an inconclusive outcome. Calls come from the whole dose curve; as a rule, active = well fitted curve in the direction sought with a large enough effect; inconclusive = small, poorly fitted or top-dose-only effect, or effect the other way; inactive = no such curve, though single readings can be large or run the other way. The list is a sample of the results.
# Molecular target: Cytochrome P450 2D6 (Homo sapiens) (UniProt P10635)
# Sequence (P10635 whole entry, looked up): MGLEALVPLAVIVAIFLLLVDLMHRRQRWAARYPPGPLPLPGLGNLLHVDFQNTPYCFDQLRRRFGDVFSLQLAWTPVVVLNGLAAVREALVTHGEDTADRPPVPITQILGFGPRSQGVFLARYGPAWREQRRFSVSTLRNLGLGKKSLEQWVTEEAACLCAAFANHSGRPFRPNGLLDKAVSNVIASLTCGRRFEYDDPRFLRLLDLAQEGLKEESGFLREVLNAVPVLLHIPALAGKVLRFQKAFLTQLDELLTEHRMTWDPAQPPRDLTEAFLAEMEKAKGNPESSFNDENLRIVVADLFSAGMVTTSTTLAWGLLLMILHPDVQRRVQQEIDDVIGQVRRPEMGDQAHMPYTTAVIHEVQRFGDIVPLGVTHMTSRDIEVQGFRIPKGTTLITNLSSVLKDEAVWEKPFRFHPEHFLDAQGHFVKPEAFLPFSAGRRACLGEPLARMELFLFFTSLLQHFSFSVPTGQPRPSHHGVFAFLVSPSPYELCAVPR
# Experiment: Cytochrome panel assay with activity outcomes
# Details: recombinant CYP, pro-luciferin dealkylation, luminescence, p450-cyp2d6; series mostly up to 57.1 µM; activity, negative = inhibition: at the top concentration
# % is set by controls: 0 for no effect and ±100 for the full control effect.
SMILES,"activity, negative = inhibition",AC50
O=C(NCCCN1CCc2ccccc2C1)C1CCN(S(=O)(=O)N2CCCC2)CC1,–,7.94 µM (active)
CC(Cc1ccccc1)NC(=O)CSc1nc2nc3c(cc2c(=O)n1-c1ccccc1)COC(C)(C)C3 (stereo unspecified),-28.9% (inactive),–
Cc1cc(NC(=O)COC(=O)c2ccc(NS(=O)(=O)c3ccc(C)c(C)c3)cc2)no1,-14.2% (inactive),–
C=CCNC(=S)N/N=C/c1ccc(OCc2ccccc2)cc1,-3.46% (inactive),–
CCCc1nnc(SCC(=O)O)n1/N=C/c1ccc2c(c1)OCO2,-14.8% (inactive),–
COc1cccc(C2=NOC(C(=O)Nc3ccc(OC)c(OC)c3)C2)c1 (stereo unspecified),8.04% (inactive),–
COc1ccc2c(c1)c(CC(=O)O)c(C)n2C(=O)c1ccc(Cl)cc1,9.28% (inactive),–
c1ccc(C[C@@H](Nc2cccnc2)c2ccccc2)cc1,–,1 µM (active)
COc1ncc2ncc(=O)n(Cc3cccs3)c2n1,-10.7% (inactive),–
C=CCOC(=O)C1=C(C)NC(SCC(=O)OCC)=C(C#N)C1c1ccc(C)cc1 (stereo unspecified),–,14.1 µM (active)
COC(=O)[C@@H]1CC[C@H](C)[C@@H](c2ccc(C)cc2)N1C(=O)c1ccc(/C=N\OC[C@@H](O)[C@H]2O[C@H]3OC(C)(C)O[C@H]3[C@@H]2O)cc1,3.7% [at 11.4 µM] (inactive),–
O=C(O)C[C@H]1OCC=C2C[N@@+]3([O-])CC[C@]45c6ccccc6N[C@@H]4[C@@H]1[C@H]2C[C@H]53,9.02% [at 11.4 µM] (inactive),–
CCNS(=O)(=O)c1ccc(NC(=O)c2cc(C(F)(F)F)nn2C)cc1,5.15% (inactive),–
Cc1ccc(N=Cc2nc(/C=C/c3cccc([N+](=O)[O-])c3)oc2O)cc1,5.21% (inactive),–
COc1ccc(C(=O)NC2(C(F)(F)F)C(=O)Nc3c2c(=O)[nH]c(=O)n3CCc2ccc(OC)c(OC)c2)cc1 (stereo unspecified),5.12% (inactive),–
CN(C)CCCNC(=O)c1cc2c3ccccc3n(C)c2s1,1.67% (inactive),–
Cc1cc(Cl)nc(NC(=O)CSc2ccc(Cl)cc2)n1,18.7% [at 11.4 µM] (inactive),–
COc1ccc2c(c1)c(CC(=O)N1CCOCC1)c(C)n2C(=O)c1ccc(Cl)cc1,0.728% (inactive),–
CC1=C(C(=O)NCCN2CCN(C)CC2)C2(CCC(C)CC2)OC1=O (stereo unspecified),2.54% (inactive),–
NC(=NCCC[C@H](N)C(=O)O)NO,5.27% (inactive),–
COc1ccc(-c2csc3c2[N+]2=CCC=C2C3=O)cc1,–,3.16 µM (active)
CC(C)CN(CC(C)C)S(=O)(=O)N1CCC(C(=O)NCc2ccc(F)cc2)CC1,-22.9% (inactive),–
Cc1nc2nc[nH]n2c(=O)c1NC(=O)CC12CC3CC(CC(C3)C1)C2,6.11% (inactive),–
COc1ccc(CNC(=O)/C=C/c2ccc(OCCCF)cc2)cc1,-20.6% (inactive),–
COc1ccccc1-c1cncnc1NCc1cccc(C)c1,–,20 µM (active)
CO[C@]1(NC(=O)C2SC(=C(C(N)=O)C(=O)O)S2)C(=O)N2C(C(=O)O)=C(CSc3nnnn3C)CS[C@H]21 (stereo partly specified),1.2% [at 25.6 µM] (inactive),–

SMILES,"activity, negative = inhibition",AC50
CC(C)Oc1ccc(CSC(=N)N)cc1,–,14.1 µM (active)
Cn1c(=O)c(-c2cc(F)cc(F)c2)nc2cncnc21,0.609% (inactive),–
COC(=O)c1cc(OC)c(OC)cc1NC(=O)CSc1ccc(C)cc1,7.75% (inactive),–
O=C(CSc1ccccc1)Nc1ccc(N2CCN(c3ccccc3)CC2)c(F)c1,-5.65% (inactive),–
CC(C)(C)NCC[C@@H](O)c1cc(C(F)(F)F)nc2c(C(F)(F)F)cccc12,–,0.316 µM (active)
Cn1c(=O)c2c(nc(Cl)n2Cc2ccc(Cl)c(Cl)c2)n(C)c1=O,-24.9% (inactive),–
[O-][N+](CCO)(CCO)c1ncnc2nc[nH]c12,-0.262% [at 11.4 µM] (inactive),–
CS(=O)(=O)Nc1cccc(-c2nccc(-n3ccnc3)n2)c1,–,12.6 µM (active)
CN(C)c1ccc(-c2ccc3ncnc(N(C)C)c3c2)cc1,6.19% (inactive),–
O=C(NCCO[N+](=O)[O-])c1cccnc1,-17.2% (inactive),–
Nc1ccc(N2C(=O)c3ccccc3C2=O)c(Cl)c1,-4.95% (inactive),–
O=C(CNc1cccc(Cl)c1)c1ccc(Cl)cc1,–,0.447 µM (active)
CCCCN(C)CCCNC(=O)c1ccc(N2CCCC2=O)cc1,6.53% (inactive),–
O=C(O)CNC(=O)[C@@H](CS)Cc1ccccc1,-0.986% [at 25.6 µM] (inactive),–
CCOc1ccc(N2C(=O)/C(=C/c3cccs3)N(CC(=O)OC)C2=S)cc1,-8.94% (inactive),–
NCC[C@H](O)C(=O)N[C@H]1C[C@@H](N)[C@@H](O[C@H]2O[C@@H](CN)[C@@H](O)[C@@H](O)[C@@H]2O)[C@@H](O)[C@@H]1O[C@H]1O[C@@H](CO)[C@@H](O)[C@@H](N)[C@@H]1O,3.98% [at 25.6 µM] (inactive),–
COc1cccc(Cn2c(=O)c(-c3cn(C)c4ccccc34)nc3cncnc32)c1,0.612% (inactive),–
C=CCNC(=O)c1csc(-c2ccccc2)n1,17.1% (inactive),–
O=C(c1coc(=O)c2ccccc12)N1CCN(Cc2ccccc2)CC1,-9.79% (inactive),–
O=C(O)c1cc(C(=O)C(=O)c2cc(C(=O)O)c(O)c3ccccc23)c2ccccc2c1O,-0.777% [at 11.4 µM] (inactive),–
O=C(NNC(=S)Nc1ccccc1)c1ccco1,0.149% (inactive),–
CC(C)CCNC(=O)Cc1ccccc1[N+](=O)[O-],-21.8% (inactive),–
O=S(=O)(O)c1cc(N=Nc2cccc3ccccc23)c(O)c2ncccc12,-9.94% [at 11.4 µM] (inactive),–
CC[C@H](C(=O)c1cccs1)C(O)(C(F)(F)F)C(F)(F)F,–,3.16 µM (active)
O=C(N/N=C/c1ccc(O)cc1)c1csc2ccccc12,1.92% (inactive),–
CS(=O)(=O)Nc1cccc(-c2ccc3ncnc(NC4CC4)c3c2)c1,-5.59% (inactive),–

SMILES,"activity, negative = inhibition",AC50
O=C(c1cc(C(F)(F)F)cc(C(F)(F)F)c1)N1CCC2(CC1)CCN(c1ncccn1)CC2,-13.1% (inactive),–
O=C1N=C(N2CCOCC2)S/C1=C/c1cccs1,-3.07% (inactive),–
COc1ccc(/C=C2\OC(=O)c3c(OC)cccc32)cc1OC,-3.99% (inactive),–
CCCc1nc2sc3ccccc3c(=O)c2c(=O)n1CCOC,12.1% (inactive),–
COc1ccc(N2CCN(C(=O)CSc3nnc4c5cc(C)ccc5n(C)c4n3)CC2)cc1,-16.3% (inactive),–
Cc1ncc(COP(=O)(O)O)c(C)c1O,11.2% [at 11.4 µM] (inactive),–
CN1C(=O)NC(c2ccc(O)cc2)C(C(=O)c2cccs2)C1(O)C(F)(F)F (stereo unspecified),-6.24% (inactive),–
NNC(=O)Cc1cccnc1,8.36% [at 11.4 µM] (inactive),–
COc1ccc(S(=O)(=O)N(CC(=O)N2CCCC2)Cc2ccccc2)cc1,-30.1% (inactive),–
Cc1ccc(NCCC(=O)c2ccc(Cl)cc2)cc1,-11.3% (inactive),–
COCC(=O)N1CCC[C@@]2(CCN(Cc3ccc(C#N)cc3)C2)C1,-8.83% (inactive),–
COc1cccc(NC(=O)CSc2nnc(CN3CCOCC3)n2C)c1,-4.66% (inactive),–
c1ccc2c(CC3=NCCN3)cccc2c1,–,7.94 µM (active)
CC1(C)N=C(N)N=C(N)N1c1cccc(OCc2cccc(N)c2)c1,–,2.51 µM (active)
c1cncc(CNc2cc(-c3ccoc3)ncn2)c1,-8.57% (inactive),–
COc1ccc(C2CC(C(F)(F)F)n3nc(C(=O)N(C)Cc4cn(C)nc4C)c(Cl)c3N2)cc1 (stereo unspecified),-6.09% (inactive),–
COc1ccc(C2/C(=C(/O)c3ccccc3)C(=O)C(=O)N2CC(C)O)c(OC)c1 (stereo unspecified),1.5% (inactive),–
O=C1C[C@H](c2ccccc2)[C@@H](c2ccc(Br)cc2)O1,-20.8% [at 11.4 µM] (inactive),–
CCOC(=O)CSc1n[nH]c(-c2cccnc2)n1,20% (inactive),–
CCCCN1C(=O)C(NC(=O)c2cccnc2)(C(F)(F)F)C2=C1CC(C)(C)CC2=O (stereo unspecified),23.5% (inactive),–
O=S(=O)(c1cnccc1N1CCN(CCO)CC1)N1CCCC1,10% [at 11.4 µM] (inactive),–
O=C(c1cc(C(F)(F)F)cc(C(F)(F)F)c1)N1CCC[C@@]2(CCN(c3ccncc3)C2)C1,-8.86% (inactive),–
CCCNC1CCS(=O)(=O)C1 (stereo unspecified),-3.84% (inactive),–
O=c1c2c(nc3c(-c4ccccc4)c[nH]n13)CCC2,-7.88% (inactive),–
NC(=NCCCCCCN=C(N)/N=C(\N)Nc1ccc(Cl)cc1)/N=C(\N)Nc1ccc(Cl)cc1,–,7.94 µM (active)
O=C1NC(O)=NC1(c1ccccc1)c1ccccc1,1.34% (inactive),–

SMILES,"activity, negative = inhibition",AC50
CCCCn1c(=N)n(CC(=O)c2ccco2)c2ccccc21,–,0.708 µM (active)
Cc1nn(-c2ccccc2)c(-c2ccccc2)c1C(=O)O,-6.28% (inactive),–
COC(=O)C1=C(N)N(c2ccccc2C(F)(F)F)C2=C(C(=O)CCC2)C1c1ccc2c(c1)OCO2 (stereo unspecified),–,28.2 µM (active)
CC1=NN(c2ccc(C)cc2C)C(=O)C1C(c1ccccc1)C1C(=O)N(c2ccc(C)cc2C)N=C1C (stereo unspecified),-4.48% (inactive),–
CCOc1ccc(C(=O)Nc2cccc(-c3cc4ccccc4oc3=O)c2)cc1[N+](=O)[O-],-14.9% (inactive),–
CCCCNC(=O)CSc1nc2cc(OC)c(OC)cc2c(=O)n1Cc1ccc(OC)cc1,-21.3% (inactive),–
CCCCn1c(SCC(=O)Nc2nccs2)nc2ccccc2c1=O,7.1% (inactive),–
CN(C)CCN(Cc1ccc(Cl)cc1)c1ccccn1,–,0.02 µM (active)
Cc1ccc(C(=O)NNC(=O)CSc2nnc3c(n2)[nH]c2ccc(F)cc23)cc1,-8.95% (inactive),–
CCOC(=O)c1nnc(-c2ccccc2)nc1NCc1ccccc1,-17.8% (inactive),–
CC[C@@]1(O)C(=O)OCc2c1cc1n(c2=O)Cc2cc3c(CN(C)C)c(O)ccc3nc2-1,-7.02% [at 11.4 µM] (inactive),–
O=C(O)c1nnsc1-c1ccc(-c2snnc2C(=O)O)cc1,-3.33% [at 11.4 µM] (inactive),–
O=C(O)c1cc(=O)c2c(OCC(O)COc3cccc4oc(C(=O)O)cc(=O)c34)cccc2o1,-4.6% [at 25.6 µM] (inactive),–
CCc1cc(Cl)c(OC)c(C(=O)NC[C@@H]2CCCN2CC)c1O,–,0.0501 µM (active)
CCOC(=O)c1c(C)n(C)c2ccc(OC)c(NS(=O)(=O)c3ccc(Cl)s3)c12,-0.0644% (inactive),–
Cc1ccc(Cl)cc1N1CCN(S(=O)(=O)c2ccc3c(c2)OCCO3)CC1,7.2% (inactive),–
CC(=O)Nc1ccc(S(=O)(=O)NC(CC(=O)NCCCN2CCOCC2)C(C)C)cc1 (stereo unspecified),-17.2% (inactive),–
CN(C)c1ccc(/C=C2/C(=O)Nc3ccccc32)cc1,-1.67% (inactive),–
CCCc1nn2c(=O)c(C(c3ccc(C)cc3)c3c(O)nc4sc(CCC)nn4c3=O)c(O)nc2s1,3.03% (inactive),–
Nc1ccc(N(c2ccccc2)c2ccc(N)cc2)cc1,–,14.1 µM (active)
NC(=S)NCCC[C@@H](N)C(=O)O,-2% (inactive),–
CCOC(=O)N1CCN(C(=O)CSCc2nc(-c3ccccc3F)oc2C)CC1,6.39% (inactive),–
COC(=O)[C@@]1(Cc2ccc(F)cc2)[C@H]2c3cc(C(=O)N4CCCC4)n(CCc4ccc(OC)c(Br)c4)c3C[C@H]2CN1C(=O)c1ccccc1,-7.09% (inactive),–

# Source: PubChem BioAssay AID1851 (National Center for Advancing Translational Sciences (NCATS), 2009)
